Here are results for eight molecules from PubChem BioAssay (Tox21).

A short description of assay [1]: qHTS assay to identify small molecule antagonists of the constitutive androstane receptor (CAR) signaling pathway - cell viability counter screen (AID 1224837). Also: % is scaled to controls: 0 for no effect and ±100 for the full control effect; nearly all actives have a fitted effect of over 45% in size. An outline of the steps:
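Counter screen run in HepG2-CYP2B6-hCAR cells: 4 hr settle, compound titration (15 concentrations) with 50 nM CITCO, 23 hr at 37 C/5% CO2, CellTiter-Fluor fluorescence.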
Background: qHTS replaces the single test concentration by a dilution series.

Assay [2] addresses Nuclear receptor subfamily 1 group I member 3 (Homo sapiens) (UniProt Q14994). As to the kind of experiment: qHTS assay to identify small molecule antagonists of the constitutive androstane receptor (CAR) signaling pathway (AID 1224838). Also: % is scaled to controls: 0 for no effect and ±100 for the full control effect; nearly all actives have a fitted effect of over 40% in size. An outline of the steps:
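Cell line: HepG2 double-stable for hCAR and CYP2B6-2.2kb reporter. Agonist: CITCO, 50 nM final. Compounds: 15 concentrations, 24 h, 37 C. Detection: ONE-Glo luminescence.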

Assay [3] shares this target. As to the kind of experiment: qHTS assay to identify small molecule agonists of the constitutive androstane receptor (CAR) signaling pathway (AID 1224839). Also: nearly all actives have a fitted effect of over 15% in size. Also: potency is read from the fitted curve at half-maximal effect.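 As to activation: HepG2 cells stably carrying human CAR and a CYP2B6 luciferase reporter; % is scaled to controls: 0 for no effect and ±100 for the full control effect.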 In a few lines:
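HepG2 cells stably expressing hCAR and a CYP2B6-2.2kb luciferase reporter were treated with compounds at 15 concentrations plus 0.75 uM PK11195 (final) for 24 h at 37 C; luminescence was read after ONE-Glo addition.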

The nature of assay [4]: qHTS assay to identify small molecule antagonists of the estrogen related receptor signaling pathway with the pleiotropic PPARgamma coactivator (PGC) from Tox21 10K library - cell viability counter screen (AID 1224840; active = well fitted cell-killing curve with a large enough effect in the repeat runs, not every such curve was filed as active; also: % is scaled to controls: 0 for no effect and ±100 for the full control effect; nearly all actives have a fitted effect of over 40% in size). In a few lines:
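Following seeding of 2,000 PGC/ERR cells/well and 6 hours' incubation, test compounds were delivered in DMSO. The plates then sat 17.5 hours at 37 C before a fluorogenic live-cell protease reagent (CellTiter-Fluor) was read after 30 min.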

For assay [5], the target named is Thyrotropin receptor (Homo sapiens) (UniProt P16473). The experiment in a line: qHTS assay to identify small molecule agonists of the thyroid stimulating hormone receptor (TSHR) signaling pathway (AID 1224843; calls by dose curve; also: nearly all actives have a fitted effect of over 45% in size; also: potency is read from the fitted curve at half-maximal effect; as to activation: % is scaled to controls: 0 for no effect and ±100 for the full control effect). In a few lines:
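Steps: seed 800 TSHR-HEK293 cells per well; add test compound and hold 30 min at ambient temperature; dispense cAMP-d2 then anti-cAMP cryptate; incubate 1 h at ambient; measure fluorescence intensity.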

Assay [6] can be described thus: qHTS assay to identify small molecule agonists of the hypoxia (HIF-1) signaling pathway - cell viability counter screen (AID 1224844; calls by dose curve; also: % is scaled to controls: 0 for no effect and ±100 for the full control effect; nearly all actives have a fitted effect of over 50% in size). An outline of the steps:
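Cells (HRE-bla ME-180, 2,000 per well) sat 5 hrs at 37C, got compound for 17 hrs, were read for CCF4-AM FRET, and were finally lysed with CellTiter-Glo for a 30 min room-temperature luminescence read.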

A short description of assay [7]: qHTS assay to identify small molecule agonists of H2AX (AID 1224845; active = well fitted activation curve with a large enough effect in the signal ratio in the repeat runs, not every such curve was filed as active; the % refers to the signal ratio; also: % is scaled to controls: 0 for no effect and ±100 for the full control effect). In a few lines:
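Wild-type CHO-K1 cells, plated overnight, exposed 3hr at 37C to 15 concentrations (0.76% DMSO final). Lysed, then HTRF anti-pH2AX (S139) cryptate and anti-H2AX-d2 antibodies, 24 hr room temperature; 665/620 nm emission read.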

Assay [8] is described as follows: qHTS assay to identify small molecule agonists of the hypoxia (HIF-1) signaling pathway (AID 1224846; active = well fitted activation curve with a large enough effect in the signal ratio in the repeat runs, not every such curve was filed as active; the % refers to the signal ratio; also: % is scaled to controls: 0 for no effect and ±100 for the full control effect). An outline of the steps: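 A low-serum medium (0.5% dialyzed FBS) holding 2,000 HRE-bla ME-180 cells per well is preincubated for 5 hrs, dosed with compounds by pintool, and kept a further 17 hrs at 37C, 5% CO2 before CCF4-AM FRET detection of beta-lactamase.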

A short description of assay [9]: qHTS RealTime-Glo MT Cell Viability Assay in HepG2 cells - 24 hour (AID 1224867). Also: % is scaled to controls: 0 for no effect and ±100 for the full control effect; nearly all actives have a fitted effect of over 50% in size. In a few lines: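 Cells + NanoLuc/prosubstrate dispensed (600 cells/well) → 5 h at 37 C/5% CO2 → compounds in DMSO transferred → 40 h incubation at 37 C, luminescence read at 0, 8, 16, 24, 32, 40 h.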
Assay [10] can be described thus: qHTS RealTime-Glo MT Cell Viability Assay in HEK293 cells - 32 hour (AID 1224868). Also: nearly all actives have a fitted effect of over 50% in size. Also: potency is read from the fitted curve at half-maximal effect. In a few lines: (§1)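 Tox21 10K qHTS, HEK293, 600 cells/well, RealTime-Glo reagent co-dispensed with cells; 5 h preincubation, compound by pintool, 37 C, luminescence at 0–40 h.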
A short description of assay [11]: A CellTox Green Cytotoxicity Assay to monitor cytotoxicity in HEK293 cells - 0 hour (AID 1224869). Also: nearly all actives have a fitted effect of over 50% in size. Also: potency is read from the fitted curve at half-maximal effect. In a few lines:
(§2)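 Fluorescence intensity, read at 0, 8, 16, 24, 32 and 40 h of compound treatment, reflected dye binding to DNA of dead HEK293 cells; compounds (23 nL, DMSO) were added 5 h after plating cells with reagent.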

A short description of assay [12]: qHTS RealTime-Glo MT Cell Viability Assay in HepG2 cells - 40 hour (AID 1224870). In a few lines: (§3)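 HepG2 cells (600/well) mixed with RealTime-Glo MT reagent, settled 5 h at 37 C/5% CO2 before compound addition. Nonlytic NanoLuc luminescence from viable-cell prosubstrate reduction read repeatedly during 40 h treatment at 37 C.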
Assay [13] in a line: A CellTox Green Cytotoxicity Assay to monitor cytotoxicity in HEK293 cells - 40 hour (AID 1224871). Also: % is scaled to controls: 0 for no effect and ±100 for the full control effect; nearly all actives have a fitted effect of over 45% in size. An outline of the steps:
as §2

Assay [14] in a line: qHTS RealTime-Glo MT Cell Viability Assay in HEK293 cells - 16 hour (AID 1224872). In a few lines: as §1
Assay [15] is described as follows: qHTS RealTime-Glo MT Cell Viability Assay in HepG2 cells - 8 hour (AID 1224873). Also: % is scaled to controls: 0 for no effect and ±100 for the full control effect; nearly all actives have a fitted effect of over 55% in size. An outline of the steps:
as §3

A short description of assay [16]: qHTS assay to identify small molecule antagonists of the estrogen related receptor signaling pathway with the pleiotropic PPARgamma coactivator (PGC) from Tox21 10K library (AID 1224841; call rule not given here; also: potency is read from the fitted curve at half-maximal effect). An outline of the steps:
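qHTS antagonist format: PGC/ERR cells, 2k/well, compound in DMSO by pin transfer after 6 h attachment, 18 h treatment at 37 C, One-Glo luminescence read at 30 min.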

The nature of assay [17]: qHTS assay to identify small molecule agonists of the estrogen related receptor signaling pathway with the pleiotropic PPARgamma coactivator (PGC) from Tox21 10K library (AID 1224842). Also: % is scaled to controls: 0 for no effect and ±100 for the full control effect; nearly all actives have a fitted effect of over 15% in size. An outline of the steps: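 PGC/ERR reporter cell line, 2,000 cells per well, incubated 6 h at 37 C before 23 nL compound in DMSO was added. After 18 h at 37 C, One-Glo luminescence read following 30 min at room temperature.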

Assay [18] in a line: qHTS assay to identify small molecule agonists of H2AX - cell viability counter screen (AID 1224847; calls by dose curve; also: top concentration of the series differs between compounds; % is scaled to controls: 0 for no effect and ±100 for the full control effect; nearly all actives have a fitted effect of over 30% in size). An outline of the steps:
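Wild-type CHO-K1 cells (10% FBS medium) were plated overnight at 37C, exposed to compounds at 15 concentrations for 3 hr at 37C (0.76% DMSO final), and viability was read as CellTiter-Glo luminescence after 30 min at room temperature.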

A short description of assay [19]: qHTS assay to identify small molecule antagonists of the estrogen related receptor (ERR) signaling pathway from Tox21 library (AID 1224848). An outline of the steps: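 Luminescent reporter read-out (ONE-Glo) from NTP's ERR cell line after 18 h treatment at 37 C with DMSO-dissolved Tox21 compounds; cells pre-plated 6 h beforehand at 2,000 per well.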
Assay [20] can be described thus: qHTS assay to identify small molecule agonists of the estrogen related receptor (ERR) signaling pathway from Tox21 library (AID 1224849; calls by dose curve; also: % is scaled to controls: 0 for no effect and ±100 for the full control effect; nearly all actives have a fitted effect of over 15% in size). The settings on record: ERR reporter cell line, ONE-Glo luciferase, 18 h. An outline of the steps: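 Screening used an NTP-provided ERR luciferase cell line. Compounds in DMSO were added 6 h after seeding and left 18 h at 37 C before a 30 min ONE-Glo step and luminescence reading.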

Values joined by “and” are separate entries in the source; they are usually repeats but may differ in a detail not shown here. Equal entries are not always repeated. Results filed as inconclusive are left out. The source holds several records for some structures; these can differ, active in one and inactive in another. Active and inactive are the calls of the source. Unless noted, calls follow the shape of the dose curve; as a rule, active = well fitted curve in the direction sought with a large enough effect in the repeat runs; inconclusive = weak or mixed curves; inactive = no such curve, though single readings can be large; an effect the other way counts as inactive or inconclusive.

Sequence of Nuclear receptor subfamily 1 group I member 3 (Homo sapiens) (Q14994 whole entry, looked up): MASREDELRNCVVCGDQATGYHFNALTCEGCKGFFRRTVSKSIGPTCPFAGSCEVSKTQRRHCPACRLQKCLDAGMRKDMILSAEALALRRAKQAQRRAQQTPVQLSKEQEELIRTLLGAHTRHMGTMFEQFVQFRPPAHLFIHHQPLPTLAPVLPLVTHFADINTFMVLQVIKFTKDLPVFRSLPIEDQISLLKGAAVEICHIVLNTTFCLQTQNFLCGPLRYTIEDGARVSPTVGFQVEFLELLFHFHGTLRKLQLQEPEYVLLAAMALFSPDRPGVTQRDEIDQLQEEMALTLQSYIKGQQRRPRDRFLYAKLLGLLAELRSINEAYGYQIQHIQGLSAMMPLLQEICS
Sequence of Thyrotropin receptor (Homo sapiens) (P16473 whole entry, looked up): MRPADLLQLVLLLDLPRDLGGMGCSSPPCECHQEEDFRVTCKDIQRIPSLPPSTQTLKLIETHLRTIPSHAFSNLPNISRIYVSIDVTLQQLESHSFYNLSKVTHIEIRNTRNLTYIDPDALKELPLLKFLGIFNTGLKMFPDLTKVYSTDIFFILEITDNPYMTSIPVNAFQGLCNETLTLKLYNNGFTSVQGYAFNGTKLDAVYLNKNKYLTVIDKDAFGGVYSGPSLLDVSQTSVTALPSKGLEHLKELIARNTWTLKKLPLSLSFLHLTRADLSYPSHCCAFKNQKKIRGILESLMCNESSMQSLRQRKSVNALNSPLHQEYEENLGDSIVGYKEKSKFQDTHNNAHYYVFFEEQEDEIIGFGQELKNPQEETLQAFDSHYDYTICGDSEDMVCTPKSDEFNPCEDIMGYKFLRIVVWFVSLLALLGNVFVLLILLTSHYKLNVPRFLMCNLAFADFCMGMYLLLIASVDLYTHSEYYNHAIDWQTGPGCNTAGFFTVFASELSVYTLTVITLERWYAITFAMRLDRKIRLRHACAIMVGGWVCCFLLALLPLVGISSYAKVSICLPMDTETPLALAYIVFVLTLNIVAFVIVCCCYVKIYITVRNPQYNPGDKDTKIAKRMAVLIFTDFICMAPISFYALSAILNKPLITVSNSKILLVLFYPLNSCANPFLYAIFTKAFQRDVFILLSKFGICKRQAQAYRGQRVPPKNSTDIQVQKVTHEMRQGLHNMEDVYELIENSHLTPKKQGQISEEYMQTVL

As for `Cc1cc(Cl)ccc1O`, the Potency result in assay [1], in [2], in assay [3], in [4], in assay [5] and in assay [6] was “inactive” each time. The Potency entry in assay [7], in [10], in assay [11] and in assay [13] was “inactive” each time. The result in assay [8], in assay [9], in assay [12], in [14] and in assay [15] was inactive.
Regarding `CCc1cccc(C)c1N(C(=O)CCl)C(C)COC` (stereo not given), the Potency result in assay [1], in assay [2], in assay [4], in assay [5], in assay [6] and in [7] was “inactive” each time. The Potency entry in [18], in assay [10], in [11] and in [13] was “inactive” throughout. Besides, the Potency is 25.7 µM (active) and 15.4 µM (active) in assay [3]; 45.8 µM (active) and 24.3 µM (active) in [16]; 51.3 µM (active) and 54.5 µM (active) in assay [19]. In addition, the call in [17], in assay [9], in [12], in assay [14] and in [15] was inactive. Further, the activity change, positive = activation in assay [20] (at 92.4 µM (top of the series)) was -45.5% (inactive) and -42% (inactive).
`c1ccc2c(c1)Oc1ccccc1O2`: the Potency result in assay [1], in assay [2], in assay [3], in [4], in assay [5] and in [6] was “inactive” in each case. Moreover, the Potency entry in assay [7], in assay [18], in assay [10], in [11] and in [13] was “inactive” throughout. The result in [8], in [9], in [12], in [14] and in assay [15] was inactive.
Consider `O=C(NC(=O)c1c(F)cccc1F)Nc1cc(Cl)c(OC(F)(F)C(F)C(F)(F)F)cc1Cl` (stereo not given), for which the Potency result in [1], in assay [2], in assay [3], in assay [4], in assay [16] and in assay [5] was “inactive” each time. In addition, the Potency entry in assay [6], in assay [7], in assay [18], in assay [11] and in assay [13] was “inactive” in each case. Besides, the result in assay [17], in [8], in assay [9], in assay [14] and in assay [15] was inactive. In addition, the activity change, positive = activation was -26% (inactive) in assay [20] (at 42.5 µM (top of the series)) and -26.5% (inactive) in assay [20] (at 92.4 µM (top of the series)). The Potency in assay [10] is 12.3 µM (active) and inactive.
Consider `CCCN(CCC)c1c([N+](=O)[O-])cc(C(F)(F)F)cc1[N+](=O)[O-]`, for which the Potency result in assay [1], in assay [2], in assay [3], in assay [4], in [6] and in assay [7] was “inactive” each time. Further, the Potency result in assay [18], in assay [10] and in assay [13] was “inactive” in each case. Moreover, the Potency is 10.8 µM (active) and 12.2 µM (active) in assay [5]; 1.55 µM (active) and inactive in [11]. The call in assay [8], in assay [9], in assay [14] and in assay [15] was inactive.
Take `Cc1ccccc1O`: the Potency entry in assay [1], in assay [2], in assay [3], in assay [4], in [5] and in assay [6] was “inactive” each time. The Potency result in assay [7], in assay [18], in assay [10], in assay [11] and in [13] was “inactive” in each case. For the same molecule, the molecule was classed as inactive in assay [8], in assay [9], in assay [12], in assay [14] and in [15].
Take `c1ccc(OP(Oc2ccccc2)Oc2ccccc2)cc1`: the Potency result in assay [1], in assay [2], in [3], in assay [4], in [5] and in [6] was “inactive” throughout. Besides, the Potency result in assay [7], in [18], in [10], in assay [11] and in assay [13] was “inactive” each time. Moreover, the result in [9], in assay [12], in [14] and in [15] was inactive.
As to `NCCc1ccc(O)cc1`, the Potency result in [1], in assay [2], in assay [3], in assay [4], in assay [5] and in assay [6] was “inactive” throughout. The Potency result in assay [7], in [18], in [10], in assay [11] and in assay [13] was “inactive” each time. The outcome in [9], in [12], in assay [14] and in assay [15] was inactive.
